Our source for the Potency, viability change, negative = cytotoxic and activity change, negative = cytotoxicity values is PubChem BioAssay (Tox21).

Inconclusive results are not listed. Values without a mark were called inactive. Active and inactive are the calls of the source. Calls come from the whole dose curve; as a rule, active = well fitted cell-killing curve with a large enough effect in the repeat runs; inconclusive = weak or mixed curves, or effect the other way; inactive = flat fitted curve, though single readings scatter.

Test [1] is described as follows: cAMP Responsive Elements (CRE) small molecule antagonists, cell-based qHTS assay: qHTS cell viability counter screen (AID 2060913). Note: nearly all actives have a fitted effect of over 40% in size. Particulars: CRE-bla HEK293T viability, CellTiter-Glo luminescence, 5 h; series mostly up to 92.4 µM. Put shortly:
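Cytotoxicity counter screen multiplexed with the CRE-bla antagonist read: HEK293T cells in DMEM with dialyzed FBS and 25 mM HEPES were treated 3 hrs under 0.25 uM final NKH477, then viability measured by CellTiter-Glo luminescence.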
Background: Quantitative high-throughput screening tests each substance at several concentrations.

Test [2] is described as follows: cAMP Responsive Elements (CRE) small molecule agonists, cell-based qHTS assay: qHTS cell viability counter screen (AID 2060914).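 Note: viability read after 3 h of compound exposure; nearly all actives have a fitted effect of over 50% in size.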 Particulars: CRE-bla HEK293T viability, CellTiter-Glo luminescence, 5 h; series mostly up to 92.4 µM. An outline of the steps: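 CRE-bla HEK 293T cells, plated 18 h at 37 °C, were exposed to compounds for 3 h at 37 °C/5% CO2. Viability was then measured in the same wells by CellTiter-Glo luminescence after 30 min at room temperature.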
% is set by controls: 0 for no effect and ±100 for the full control effect; potency is the fitted concentration of half-maximal effect.

With `O=[N+]([O-])C1(Br)COCOC1`, the Potency result in test [1] and in test [2] was “inactive” throughout.
For `Brc1c2ccccc2cc2ccccc12`, the Potency entry in test [1] and in test [2] was “inactive” in each case.
For the compound `CN(C)CCC(c1ccc(Cl)cc1)c1ccccn1` (stereo unspecified), the Potency result in test [1] and in test [2] was “inactive” in each case.
Turning to `NCCNc1cccc2ccccc12`, the Potency result in test [1] and in test [2] was “inactive” each time.
Take `Cc1ccc(S(=O)(=O)NC(=O)NC2CCCCCCC2)cc1`: the Potency result in test [1] and in test [2] was “inactive” throughout.
On to `C=CCOCC(O)CS(=O)(=O)O` (stereo unspecified), for which the Potency entry in test [1] and in test [2] was “inactive” throughout.
Turning to `C=C[Si](C)(C)Cl`, in test [1], the viability change, negative = cytotoxic was -0.015% [at 8.39 µM]. Also, the activity change, negative = cytotoxicity in test [2] was -1.19% [at 8.39 µM].
On to `O=C(O)CCN(C1(C(=O)NO)CCCC1)S(=O)(=O)c1ccc(Oc2ccc(F)cc2)cc1`, for which the Potency result in test [1] and in test [2] was “inactive” throughout.
Take `O=c1[nH]c(=O)c2cn[nH]c2[nH]1`: the Potency result in test [1] and in test [2] was “inactive” each time.
For `NS(=O)(=O)c1cc(C(=O)O)cc(N2CCCC2)c1Oc1ccccc1`, the Potency entry in test [1] and in test [2] was “inactive” each time.
Consider `C=CC(C)(CCC=C(C)C)OC(=O)c1ccccc1` (stereo unspecified), for which the Potency entry in test [1] and in test [2] was “inactive” each time.
Consider `CCCCCOC(=O)CCCC`, for which the Potency result in test [1] and in test [2] was “inactive” each time.
In the case of `CCCCCCCC/C=C\CCCCCCCC(=O)OCCO`, the Potency entry in test [1] and in test [2] was “inactive” each time.
As to `O=[N+]([O-])c1ccc(O)cc1`, the Potency entry in test [1] and in test [2] was “inactive” each time.
Take `CCN(CC)CCNC(=O)c1c(C)[nH]c(/C=C2\C(=O)Nc3ccc(F)cc32)c1C`: the Potency entry in test [1] and in test [2] was “inactive” throughout.
As for `Nc1cc(-c2ccncc2)c[nH]c1=O`, the Potency entry in test [1] and in test [2] was “inactive” throughout.
As to `CNCC[C@@H](Oc1ccccc1C)c1ccccc1`, the Potency result in test [1] and in test [2] was “inactive” each time.
`NC(=O)Cc1cccc(C(=O)c2ccccc2)c1N`: the Potency entry in test [1] and in test [2] was “inactive” throughout.
As for `CC(=O)OCC=C(C)C`, the Potency entry in test [1] and in test [2] was “inactive” throughout.
Take `O=C(O)CCc1ccccc1`: the Potency entry in test [1] and in test [2] was “inactive” throughout.
As for `Nc1ccc2cc3ccc(N)cc3nc2c1`, the Potency entry in test [1] and in test [2] was “inactive” each time.
In the case of `CCCOCCO`, the Potency result in test [1] and in test [2] was “inactive” in each case.
For the compound `CCCC(=O)c1ccccc1`, the Potency result in test [1] and in test [2] was “inactive” in each case.
Take `C=CC(=O)OCCOC1C2CCC1C1CC=CC12` (stereo unspecified): in test [1], the viability change, negative = cytotoxic was 9.26% [at 18.9 µM]. Further, the activity change, negative = cytotoxicity in test [2] was -3.05% [at 18.9 µM].
Regarding `CCOc1ccc(NC(C)=O)cc1N`, the Potency result in test [1] and in test [2] was “inactive” in each case.
As for `CC/C=C\CCCCO`, the Potency result in test [1] and in test [2] was “inactive” in each case.
As to `CCCCCCC(O)CCOC(C)=O` (stereo unspecified), the Potency result in test [1] and in test [2] was “inactive” throughout.
`O=C(CCNNC(=O)c1ccncc1)NCc1ccccc1`: the Potency result in test [1] and in test [2] was “inactive” in each case.
Turning to `CC(=O)CC/C=C(\C)CC/C=C(\C)CC/C=C(\C)CCC=C(C)C`, the Potency result in test [1] and in test [2] was “inactive” each time.
Regarding `NCC1(Cc2noc(=O)[nH]2)CCCCC1`, the Potency entry in test [1] and in test [2] was “inactive” each time.
`COc1ccc(CCC(C)=O)cc1`: the Potency result in test [1] and in test [2] was “inactive” in each case.
In the case of `COC1=CC(=O)C[C@@H](C)[C@]12Oc1c(Cl)c(OC)cc(OC)c1C2=O`, the Potency entry in test [1] and in test [2] was “inactive” in each case.
Consider `C=C(C)C(=O)OCCOC1CC2CC1C1C=CCC21` (stereo unspecified), for which the Potency result in test [1] and in test [2] was “inactive” each time.
For `ClC(c1ccccc1)(c1ccccc1)c1ccccc1`, the Potency result in test [1] and in test [2] was “inactive” in each case.
As for `CC1(C)CCC[C@]2(C)[C@H]3CCO[C@]3(C)CC[C@@H]12`, the Potency result in test [1] and in test [2] was “inactive” each time.
In the case of `Cc1cccc(N(C)C)c1`, the Potency entry in test [1] and in test [2] was “inactive” in each case.
In the case of `O=c1[nH]c(=O)c2ccccc2o1`, the Potency result in test [1] and in test [2] was “inactive” in each case.
`CC(=O)[C@H]1CC[C@H]2[C@@H]3CC=C4C[C@@H](O)CC[C@]4(C)[C@H]3CC[C@]12C`: the Potency result in test [1] and in test [2] was “inactive” each time.
`COc1cc2ncnc(Nc3cccc(Cl)c3)c2cc1OC`: in test [1], the viability change, negative = cytotoxic is 6.79% [at 18.9 µM]. Moreover, the activity change, negative = cytotoxicity in test [2] is 4.77% [at 18.9 µM].
Regarding `CC(=O)c1ccccc1O`, the Potency result in test [1] and in test [2] was “inactive” throughout.
On to `CCCCC1CCC(O)CC1` (stereo unspecified), for which the Potency result in test [1] and in test [2] was “inactive” in each case.
`[O-][n+]1ccc(Cl)cc1`: the Potency result in test [1] and in test [2] was “inactive” each time.
Consider `CCC(=O)O[C@@H]1C[C@H]2CC[C@]1(C)C2(C)C`, for which the Potency result in test [1] and in test [2] was “inactive” each time.
For `CCCCCCCCCCCCCC[n+]1ccccc1`, the Potency in test [1] is 48.6 µM (active); in test [2] it was 61.1 µM (active).
`Cc1cccc(Nc2ccncc2S(=O)(=O)NC(=O)NC(C)C)c1`: the Potency result in test [1] and in test [2] was “inactive” in each case.
In the case of `CC1(C)NC(=O)N(c2ccc([N+](=O)[O-])c(C(F)(F)F)c2)C1=O`, the Potency entry in test [1] and in test [2] was “inactive” in each case.
For `O=C1CCC(=O)N1`, the Potency entry in test [1] and in test [2] was “inactive” each time.
Consider `CC(C)CCOC(=O)c1ccccc1`, for which the Potency entry in test [1] and in test [2] was “inactive” throughout.
In the case of `CCC(C)N(C)C(=O)c1cc2ccccc2c(-c2ccccc2Cl)n1` (stereo unspecified), the Potency entry in test [1] and in test [2] was “inactive” each time.
For `CCCCC(=O)O[C@]1(C(=O)CO)[C@H](C)C[C@H]2[C@@H]3CCC4=CC(=O)C=C[C@]4(C)[C@@]3(F)[C@@H](O)C[C@@]21C`, the Potency entry in test [1] and in test [2] was “inactive” each time.
On to `OC(CCN1CCCCC1)(c1ccccc1)C1CCCCC1` (stereo unspecified), for which the Potency result in test [1] and in test [2] was “inactive” in each case.
For `O=C(O)Cc1cc(I)c(Oc2cc(I)c(O)c(I)c2)c(I)c1`, the Potency result in test [1] and in test [2] was “inactive” in each case.
With `CC1CCC2CC1C2(C)C` (stereo unspecified), the Potency result in test [1] and in test [2] was “inactive” throughout.
On to `OCC(O)CO`, for which the Potency entry in test [1] and in test [2] was “inactive” throughout.
Regarding `CC(=O)Oc1cc(C(C)C)c(OCCN(C)C)cc1C`, the Potency result in test [1] and in test [2] was “inactive” each time.
Turning to `CCCCCCCOC(=O)c1ccc(O)cc1`, the Potency result in test [1] and in test [2] was “inactive” each time.
As to `C[C@]12C=CC(=O)C=C1CC[C@H]1[C@@H]3C[C@@H](O)[C@](O)(C(=O)CO)[C@@]3(C)C[C@H](O)[C@@]12F`, the Potency entry in test [1] and in test [2] was “inactive” in each case.
Turning to `O=C(O)c1cc(-c2ccccc2)nc2ccccc12`, the Potency result in test [1] and in test [2] was “inactive” in each case.
For `NS(=O)(=O)c1cc2c(cc1Cl)CN(C1CCCCC1)C2=O`, the Potency entry in test [1] and in test [2] was “inactive” throughout.
With `CC1=CC(=O)c2ccccc2C1=O`, the Potency entry in test [1] and in test [2] was “inactive” throughout.
Take `Nc1c(Cl)cc(Cl)cc1Cl`: the Potency entry in test [1] and in test [2] was “inactive” each time.
On to `CCCCCCCOC(C)=O`, for which the Potency result in test [1] and in test [2] was “inactive” throughout.
Turning to `COC(=O)c1cccc(Cl)c1`, the Potency entry in test [1] and in test [2] was “inactive” each time.
For the compound `CCc1ccc(C=O)cc1`, the Potency result in test [1] and in test [2] was “inactive” in each case.
Regarding `O=C(CCCN1CC=C(n2c(=O)[nH]c3ccccc32)CC1)c1ccc(F)cc1`, the Potency entry in test [1] and in test [2] was “inactive” throughout.
Take `C=Cc1ccncc1`: the Potency result in test [1] and in test [2] was “inactive” in each case.
For the compound `C1CCCNCC1`, the Potency result in test [1] and in test [2] was “inactive” throughout.
With `C=C(C)C1CC=C(C)C(OC(C)=O)C1` (stereo unspecified), the Potency entry in test [1] and in test [2] was “inactive” throughout.
